The values below come from the OligoGym collection.
Further: reference of the scale not given here.

For this assay, the target named is GABRA1. Kind of assay: pooled miR-30 sensor sort-seq; sequence = guide strand. As to conditions: shRNA.
Sequence TTGTGAGAGAATCACTGTCATT showed a sensor-assay potency score (higher = more potent) of -1.6.

On to TTTTCTTGTATCTTTGAACCAT, for which the sensor-assay potency score (higher = more potent) amounted to 0.355.

In turn, TTGTCCAAGAAGGTCATACTGG gave a sensor-assay potency score (higher = more potent) of -0.186.

TTAGTGAAATAGTTTACTGTGG came in with a sensor-assay potency score (higher = more potent) of -0.522.

Turning to TTACACGCTCTCCCAATCCTGG, the sensor-assay potency score (higher = more potent) was -1.04.

For the sequence ATTGTCATAACCATCTAGGAGT, the sensor-assay potency score (higher = more potent) was -0.817.

Take TTTATCTCTAAAACATCTGGGC: the sensor-assay potency score (higher = more potent) came out at 0.106.

For TATTTATCTCTAAAACATCTGG, the sensor-assay potency score (higher = more potent) was -0.271.

TTAACAACATTCCAACAGCTAA: the sensor-assay potency score (higher = more potent) was -1.39.

Regarding TAAACAACTTCTGCTCTTGTAT, the sensor-assay potency score (higher = more potent) was -0.033.

With TCTTCTGCTACAACCACTGAGC, the sensor-assay potency score (higher = more potent) was -0.0993.
